From PubChem BioAssay
This is a sample that favours compounds with a hit; in the whole collection about 4.1% have one here.
ssDAF-12 act: activates DAF-12 receptor from parasite S. stercoralis. HEK293 ssDAF-12/GRIP1 lit1-tk-luc reporter, luminescence; % of 3 µM dafachronic acid response. AID 652126. 370,000 compounds, 1% hits. activation, % at 6.8 µM;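 active means activation above the mean over all tested compounds plus 3 SD, cut at about 0.9% in these data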;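 further: 0% = DMSO-only wells and 100% = 3 µM delta7-dafachronic acid wells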
DAX1 inh-1: inhibits human nuclear receptor DAX1; P51843; HEK293 Gal4-DAX1 luciferase reporter, luminescence; inhibition, % at 6.75 µM; 340,000 compounds, 0.99% hits; AID 504766;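 active means inhibition above the mean over all tested compounds plus 3 SD, cut at about 4.2% in these data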;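 further: 0% = DAX1-transfected cells with DMSO and 100% = empty-vector control cells with DMSO; inhibition shows as a rise in luminescence from relieved DAX1 repression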
Target sequence (P51843 207-470 limits assumed): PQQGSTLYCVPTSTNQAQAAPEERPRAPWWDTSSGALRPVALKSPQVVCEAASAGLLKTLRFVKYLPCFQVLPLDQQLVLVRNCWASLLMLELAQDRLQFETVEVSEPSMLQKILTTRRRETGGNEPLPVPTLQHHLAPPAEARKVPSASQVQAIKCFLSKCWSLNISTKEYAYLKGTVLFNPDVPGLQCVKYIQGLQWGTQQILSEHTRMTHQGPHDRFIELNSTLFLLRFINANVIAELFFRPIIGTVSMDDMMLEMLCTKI
DAX1 inh-2: blocks DAX1 repression of SF-1 activated StAR promoter | HEK293T StAR-luciferase reporter, SF-1/DAX-1 repression relief | inhibition, % at 6.8 µM | 370,000 compounds, 1.1% hits | AID 652010;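 active means inhibition above the mean over all tested compounds plus 3 SD, cut at about 3.6% in these data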;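 further: 0% = DAX-1 cells with DMSO and 100% = cells lacking DAX-1 with DMSO; higher inhibition means more luminescence from relief of DAX-1 repression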
hgDAF12 agonist: activates the H. glycines DAF-12 receptor ligand-binding domain; HEK293 GAL4-hgDAF12 UAS-luciferase reporter, agonist luminescence; normalized to butyrate control; activation, % at 6.8 µM; AID 687014; 370,000 compounds, 1.8% hits;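 active means activation above a cutoff set at the mean of all screened compounds plus 3 SD, cut at about 10% in these data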;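 further: 0% = DMSO wells and 100% = sodium butyrate wells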
hcDAF-12 act: activates DAF-12 receptor from parasite H. contortus. HEK293 hcDAF-12 lit1-tk-luc reporter, luminescence; 0% DMSO, 100% Δ7-dafachronic acid. activation, % at 6.8 µM. 370,000 compounds, 1.4% hits. AID 652067;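 active means activation above the mean of all tested compounds plus 3 SD, cut at about 5.5% in these data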;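 further: 100% = response to 3 µM Δ7-dafachronic acid high control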
DAX1 inh confirm: confirmation of human DAX1 (NR0B1) inhibitors; AID 652134; inhibition, % at 6.8 µM; shares compounds with DAX1 inh-2; 2,400 compounds, 87% hits; HEK293T StAR-promoter luciferase reporter, SF-1/DAX-1 repression;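 active means inhibition above the average of every tested compound plus 3 SD, cut at about 3.8% in these data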;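 further: 0% = DAX-1 cells with DMSO and 100% = no DAX-1 control cells with DMSO; active compounds raise luminescence by relieving repression of the StAR reporter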
SF1 AF2mut Luc: nonselective inhibitor or artifact in SF-1 mutant DAX1 counter-screen. shares compounds with DAX1 inh-2. HEK293 StAR-luciferase, SF-1 AF2 mutant, luminescence. inhibition, % at 6.8 µM. 2,400 compounds, 78% hits. AID 652136;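 active means inhibition above the mean of all tested compounds plus 3 SD, cut at about 3% in these data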;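 further: 0% = DAX-1 transfected cells with DMSO and 100% = cells without DAX-1 with DMSO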
LXRb hcDAF ctr: counter-screen for hcDAF-12 agonists: agonists of human LXR-beta; shares compounds with hcDAF-12 act; HEK293 Gal4-LXR tk-luc reporter, luminescence, 24 h; normalized: DMSO 0%, positive control 100%; activation, % at 6.8 µM; 3,400 tested, under 10 active;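 active means mean percent activation of the reporter above a cutoff set as the average over tested compounds plus their standard deviation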
Target sequence (P55055 whole entry, looked up, the tested form may be a part): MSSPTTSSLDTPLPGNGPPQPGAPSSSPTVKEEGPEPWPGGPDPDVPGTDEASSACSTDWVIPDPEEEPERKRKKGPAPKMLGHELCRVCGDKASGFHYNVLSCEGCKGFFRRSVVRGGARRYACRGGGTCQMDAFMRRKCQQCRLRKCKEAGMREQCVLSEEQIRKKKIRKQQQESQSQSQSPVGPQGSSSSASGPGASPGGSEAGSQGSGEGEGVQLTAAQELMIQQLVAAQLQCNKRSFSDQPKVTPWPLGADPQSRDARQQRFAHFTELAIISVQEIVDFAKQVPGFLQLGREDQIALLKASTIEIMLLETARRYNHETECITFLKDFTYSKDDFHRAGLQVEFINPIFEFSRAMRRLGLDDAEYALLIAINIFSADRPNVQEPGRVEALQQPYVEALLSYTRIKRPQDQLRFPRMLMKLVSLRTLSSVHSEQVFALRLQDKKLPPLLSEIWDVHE
hcDAF12 ag: hcDAF-12 agonism, confirmation assay | shares compounds with hcDAF-12 act | HEK293 hcDAF-12 lit1-tk-luc reporter, luminescence; % of Δ7-dafachronic acid response | activation, % at 6.8 µM | 3,400 compounds, 61% hits | AID 743032;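 active means mean activation across triplicate tests above the threshold derived from the earlier primary screen, cut at about 5.5% in these data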;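 further: 0% = DMSO only wells and 100% = 3 µM Δ7-dafachronic acid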
Numbers without * were called inactive; . = no result given.

SMILES	ssDAF-12 act	DAX1 inh-1	DAX1 inh-2	hgDAF12 agonist	hcDAF-12 act	DAX1 inh confirm	SF1 AF2mut Luc	LXRb hcDAF ctr	hcDAF12 ag
Cc1ccc2c(c1)Sc1c(ccc3ccccc13)N2	3.2*	4.8*	3.2	20.8*	13.9*	.	.	1.1	8.0*
N/C(=N\OC(=O)COc1ccccc1Cl)c1ccccn1	1.1*	0.3	5.9*	9.6	6.9*	12.2*	8.5*	1.3	8.0*
NC(=O)c1ccsc1NC(=O)c1ccc2c(c1)CCCC2	2.5*	-0.3	6.8*	18.8*	14.2*	11.5*	7.8*	2.3	20.6*
O=C(NCCNCc1ccc(F)cc1)c1ccco1	-1.5	0.3	-0.6	-1.6	-0.8	.	.	.	.
COc1cc(C#CC#CCN2CCCCC2)ccc1O	-1.5	0.5	-0.3	2.6	0.4	.	.	.	.
COc1ccc(C(=O)Nc2nnc([C@@H]3C[C@H](O)[C@@H](CO)O3)s2)cc1	0.0	.	0.6	-0.2	0.2	.	.	.	.
COC(=O)[C@]12C[C@H](CC(=O)NCCc3ccccc3OC)C(=O)N(Cc3ccc4c(c3)OCO4)C1=C[C@H](C(C)C)O[C@@H]2C1CC1	-1.0	.	-1.7	-1.2	-3.5	.	.	.	.
COc1ccc(-c2nnc(SCc3csc(N)n3)n2C)cc1	-0.9	0.7	-0.8	-0.8	-0.5	.	.	.	.
O=C(/C=C/Nc1ccc(Br)cc1F)c1ccco1	1.5*	-1.9	6.0*	22.8*	13.8*	7.7*	-0.1	1.0	9.9*
O=c1c2c(nc3cc(-c4ccc(F)cc4)[nH]n13)CCCC2	0.5	-1.4	5.4*	10.1	6.9*	10.7*	3.4*	1.3	5.2
COc1ccc(-c2cc(=O)c3ccccc3s2)cc1	0.9*	3.4	6.9*	21.7*	15.6*	16.8*	11.1*	1.9	10.2*
N/C(=N\OC(=O)c1cccc(Br)c1)c1ccccn1	1.4*	-2.7	8.9*	3.0	16.6*	16.9*	11.0*	1.1	12.1*
CCOC(=O)[C@]12CCCCC/C=C\1N(Cc1ccc(OC)cc1)C(=O)[C@H]2CC(=O)NCc1cccs1	0.1	.	0.2	3.6	-1.7	.	.	.	.
CC(=Nc1ccc(C)cc1)c1sc2ccccc2c1O	2.2*	2.6	5.3*	15.0*	11.0*	12.6*	4.3*	2.1	13.1*
c1ccc(Nc2nnc(-c3ccc4c(c3)OCO4)o2)cc1	1.2*	.	5.1*	9.3	7.7*	6.6*	0.7	0.8	2.7
COc1ccc(OCc2cc(C(=O)NC(C)Cn3cncn3)no2)c(Cl)c1 (stereo unspecified)	0.9*	1.5	6.0*	10.6*	6.7*	2.9	0.6	0.3	6.8*
CCC(CC)c1nnc(NC(=O)c2ccc3ccccc3n2)s1	2.1*	2.3	4.6*	9.9	10.8*	10.2*	6.8*	0.9	11.1*
CC(=O)Nc1ccc(-c2cc(C(=O)O)c3ccc(C)cc3n2)cc1	-0.3	-0.2	0.8	1.3	-0.1	.	.	.	.
COc1ccc(NC(=O)CSc2ccccn2)cc1	-0.5	-0.5	0.5	5.0	0.9	.	.	.	.
COc1ccc2sc(NCc3ccccc3)nc2c1	-0.1	1.5	6.5*	5.6	7.1*	7.1*	6.6*	0.7	4.1
Cc1ccc(C(=O)NCCc2nnc3ccc(SCC(=O)Nc4ccccc4F)nn23)cc1	-0.8	0.6	0.6	1.5	-1.5	.	.	.	.
CC(=O)N/N=c1\sc2ccccc2n1C	-0.7	0.0	-0.5	3.4	-0.3	.	.	.	.
Cc1onc(-c2ccccc2)c1C(=O)Nc1cccc(S(=O)(=O)N2CCCCC2)c1	-1.6	-1.6	-1.1	-3.1	-1.8	.	.	.	.
Cc1c(C(=O)/C=C/c2cccs2)oc2ccc(F)cc12	0.2	2.0	0.0	12.3*	8.3*	.	.	1.0	13.9*
O=c1cc(-c2ccccc2)oc2ccc3ccccc3c12	0.7	-5.2	4.6*	4.8	8.7*	0.1	-3.8	0.6	9.8*
SMILES	ssDAF-12 act	DAX1 inh-1	DAX1 inh-2	hgDAF12 agonist	hcDAF-12 act	DAX1 inh confirm	SF1 AF2mut Luc	LXRb hcDAF ctr	hcDAF12 ag
CN(c1ccc(O)cc1)c1nc(-c2ccccc2)cs1	-0.3	1.7	5.0*	19.6*	8.8*	11.8*	6.0*	1.6	6.2*
CCC1CSC(=Nc2ccc(C)cc2)N1C(=O)CN1C(=O)NC2(CCCC2)C1=O (stereo unspecified)	-0.2	0.2	10.4*	12.7*	8.4*	9.1*	2.8	1.2	6.3*
O=C(O)C/C(=C\c1ccc(Cl)cc1)c1nc2ccccc2o1	-0.7	.	0.3	2.6	1.8	.	.	.	.
CC(C)CC1C(=O)N(Cc2cn(Cc3ccco3)nn2)CCS(=O)(=O)N1Cc1ccc(-c2ccc(F)nc2)cc1 (stereo unspecified)	-1.5	-1.9	-1.0	-2.7	-3.0	.	.	.	.
CN(C)C(/C=C/Nc1ccc([N+](=O)[O-])cc1)=C(C#N)C#N	-1.4	-0.5	0.3	2.6	-1.1	.	.	.	.
O=C(OCc1cn(Cc2ccc(Cl)cc2)nn1)N1CCOCC1	-0.7	.	0.2	-0.4	0.2	.	.	.	.
Cc1cc(C(=O)NC2CCC(C)CC2)c(C)o1 (stereo unspecified)	0.2	3.1	7.5*	8.4	12.6*	13.5*	6.7*	1.0	7.7*
CC(C)OC(=O)CSc1nc2cc3c(cc2cc1C#N)OCO3	-0.7	0.5	-0.7	2.7	-1.6	.	.	.	.
CCOC(=O)C1(Cc2ccccc2)CCCCCC1=O (stereo unspecified)	-1.5	0.0	-0.3	3.4	-1.2	.	.	.	.
CC(C)(C)c1ccc(Nc2n[nH]c3ccccc23)cc1	2.9*	.	10.8*	27.8*	13.4*	11.7*	4.6*	2.3	20.1*
CCOc1ccc(/C=N/O)cc1	-1.4	0.3	-0.6	3.2	0.5	.	.	.	.
Cc1ccc(CCNC(=O)c2cccc(N3CCCC3=O)c2)cc1	.	0.2	.	.	.	.	.	.	.
C=CCNC1CCC12CCC(c1ccccc1)CC2 (stereo unspecified)	-1.0	.	.	0.9	3.3	.	.	.	.
Cc1ccccc1NC(=O)/C(C#N)=C/c1ccc[nH]1	0.6	0.0	2.2	4.8	10.6*	.	.	0.4	8.5*
Cc1ccc(/C=N/Nc2cccc(C(=O)O)c2)s1	2.5*	-3.9	8.3*	26.6*	11.8*	17.0*	8.5*	2.0	13.8*
Cc1ccc2nc(-c3sc4nc(C)ccc4c3N)[nH]c2c1	3.2*	-2.4	5.8*	15.0*	14.2*	18.9*	13.1*	3.2	28.1*
